Assay results published in PubChem BioAssay AID1159580 (chemical genetic matrix, 2015).
“And” between values parts separate entries of the source, which are not always exact repeats. Identical values can stand only once. In all, about 5,500 compounds went through this assay and about 2,000 (36%) were called active. Not shown: some 18% with an inconclusive outcome. No stated cut-off is given here; in the data, active means normalized growth mostly below about 0.91 (no sharp cut-off); inconclusive means no clear call, values can overlap the other calls; inactive means mostly above about 0.92. Some of the results follow.

Experiment: chemical genetic growth profiling, strain panel (AID 1159580);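 further: tested at 20 µM; growth read once vehicle control cultures reached saturation at 30 °C; 1 = growth at the plate median or of vehicle wells; lower values mean less growth of the strain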
Details: growth OD
[1] = S. cerevisiae deletion strains, locus YJR075W, strain HOC1, hits give low values
[2] = S. cerevisiae deletion strains, locus YMR263W, strain SAP30, hits give low values
[3] = S. cerevisiae deletion strains, locus YMR307W, strain GAS1, hits give low values
[4] = S. cerevisiae deletion strains, locus YNL128W, strain TEP1, hits give low values
[5] = S. cerevisiae deletion strains, locus YNL153C, strain GIM3, hits give low values
[6] = S. cerevisiae deletion strains, locus YPL055C, strain LGE1, hits give low values

Measured: normalized growth

CCSC(N)=Nc1ccc(C(F)(F)F)cc1
inactive: S. cerevisiae deletion strains, locus YAL040C, strain CLN3, hits give low values 0.942 | S. cerevisiae deletion strains, locus YCL061C, strain MRC1 (second series), hits give low values 0.997 | S. cerevisiae deletion strains, locus YDR363W, strain ESC2, hits give low values 0.98 | S. cerevisiae deletion strains, locus YER002W, strain NOP16, hits give low values 1.03 | S. cerevisiae deletion strains, locus YGR229C, strain SMI1, hits give low values 0.931 | [1] 1.01 | [2] 1 | [3] 1 | [4] 1.01 | [5] 1 | S. cerevisiae deletion strains, locus YNL175C, strain NOP13, hits give low values 1.01 | S. cerevisiae deletion strains, locus YNL197C, strain WHI3, hits give low values 1.03 | S. cerevisiae deletion strains, locus YNL224C, strain SQS1, hits give low values 0.997 | S. cerevisiae deletion strains, locus YOR083W, strain WHI5 (second series), hits give low values 0.989 | [6] 0.986

O=S(=O)(N/N=C\c1ccc(Cl)cc1)c1ccc(-c2ccccn2)s1
inactive: S. cerevisiae deletion strains, locus YAL013W, strain DEP1, hits give low values 0.973 | S. cerevisiae deletion strains, locus YAR019C, strain CDC15, hits give low values 0.993 | S. cerevisiae deletion strains, locus YBL105C, strain PKC1, hits give low values 0.981 | S. cerevisiae deletion strains, locus YBR135W, strain CKS1, hits give low values 0.98 | S. cerevisiae deletion strains, locus YBR136W, strain MEC1, hits give low values 0.982 | S. cerevisiae deletion strains, locus YBR160W, strain CDC28, hits give low values 0.969 | S. cerevisiae deletion strains, locus YBR229C, strain ROT2, hits give low values 0.994 | S. cerevisiae deletion strains, locus YDL017W, strain CDC7, hits give low values 0.978 | S. cerevisiae deletion strains, locus YDL028C, strain MPS1, hits give low values 0.969 | S. cerevisiae deletion strains, locus YDL101C, strain DUN1, hits give low values 0.979 and 0.977 | S. cerevisiae deletion strains, locus YDL108W, strain KIN28, hits give low values 0.976 | S. cerevisiae deletion strains, locus YDL132W, strain cdc53, hits give low values 0.975 | S. cerevisiae deletion strains, locus YDL134C, strain PPH21, hits give low values 0.931 | S. cerevisiae deletion strains, locus YDL214C, strain PRR2, hits give low values 0.98 | S. cerevisiae deletion strains, locus YDR052C, strain DBF4, hits give low values 0.97 | S. cerevisiae deletion strains, locus YDR054C, strain cdc34, hits give low values 0.979 | S. cerevisiae deletion strains, locus YDR150W, strain NUM1, hits give low values 0.976 | S. cerevisiae deletion strains, locus YDR226W, strain ADK1, hits give low values 0.988 | S. cerevisiae deletion strains, locus YDR477W, strain SNF1, hits give low values 0.958 | S. cerevisiae deletion strains, locus YEL061C, strain CIN8, hits give low values 0.935 | S. cerevisiae deletion strains, locus YER123W, strain YCK3, hits give low values 0.96 | S. cerevisiae deletion strains, locus YER133W, strain GLC7, hits give low values 0.99 | S. cerevisiae deletion strains, locus YFL009W, strain cdc4, hits give low values 0.974 | S. cerevisiae deletion strains, locus YFL029C, strain CAK1, hits give low values 0.994 | S. cerevisiae deletion strains, locus YFR003C, strain YPI1, hits give low values 0.976 | S. cerevisiae deletion strains, locus YFR019W, strain FAB1, hits give low values 0.976 | S. cerevisiae deletion strains, locus YFR028C, strain CDC14, hits give low values 0.973 | S. cerevisiae deletion strains, locus YGR040W, strain KSS1, hits give low values 0.96 | S. cerevisiae deletion strains, locus YGR052W, strain FMP48, hits give low values 0.947 | S. cerevisiae deletion strains, locus YGR078C, strain PAC10, hits give low values 0.975 | S. cerevisiae deletion strains, locus YGR092W, strain DBF2, hits give low values 0.942 | S. cerevisiae deletion strains, locus YHR030C, strain SLT2, hits give low values 0.797 and 1.04 | S. cerevisiae deletion strains, locus YHR079C, strain IRE1, hits give low values 1.07 | S. cerevisiae deletion strains, locus YHR082C, strain KSP1, hits give low values 1.02 | S. cerevisiae deletion strains, locus YHR087W, strain rtc3, hits give low values 0.998 | S. cerevisiae deletion strains, locus YHR205W, strain SCH9, hits give low values 0.983 | S. cerevisiae deletion strains, locus YIL147C, strain SLN1, hits give low values 0.975 | S. cerevisiae deletion strains, locus YJL095W, strain BCK1, hits give low values 0.961 | S. cerevisiae deletion strains, locus YJL128C, strain PBS2, hits give low values 0.946 | S. cerevisiae deletion strains, locus YJL157C, strain FAR1, hits give low values 0.98 | S. cerevisiae deletion strains, locus YJL187C, strain SWE1, hits give low values 1.02 | S. cerevisiae deletion strains, locus YJR016C, strain ILV3, hits give low values 0.976 | S. cerevisiae deletion strains, locus YJR043C, strain POL32, hits give low values 0.947 | S. cerevisiae deletion strains, locus YJR066W, strain TOR1 (second series), hits give low values 0.996 | S. cerevisiae deletion strains, locus YJR066W, strain TOR1, hits give low values 1.05 | [1] 0.988 | S. cerevisiae deletion strains, locus YKL048C, strain ELM1, hits give low values 0.959 | S. cerevisiae deletion strains, locus YKL067W, strain YNK1, hits give low values 0.976 | S. cerevisiae deletion strains, locus YKL101W, strain HSL1, hits give low values 0.949 | S. cerevisiae deletion strains, locus YKL193C, strain SDS22, hits give low values 0.977 | S. cerevisiae deletion strains, locus YKL203C, strain TOR2, hits give low values 1.04 | S. cerevisiae deletion strains, locus YLR058C, strain SHM2 (second series), hits give low values 0.996 | S. cerevisiae deletion strains, locus YLR085C, strain ARP6, hits give low values 0.912 | S. cerevisiae deletion strains, locus YLR113W, strain HOG1, hits give low values 0.888 | S. cerevisiae deletion strains, locus YLR133W, strain CKI1, hits give low values 0.967 | S. cerevisiae deletion strains, locus YLR403W, strain SFP1, hits give low values 0.95 | S. cerevisiae deletion strains, locus YML070W, strain DAK1, hits give low values 0.938 | S. cerevisiae deletion strains, locus YML094W, strain GIM5, hits give low values 0.95 | S. cerevisiae deletion strains, locus YMR001C, strain CDC5, hits give low values 0.99 | S. cerevisiae deletion strains, locus YMR205C, strain PFK2 (second series), hits give low values 0.969 | S. cerevisiae deletion strains, locus YMR219W, strain ESC1, hits give low values 0.998 | [2] 0.976 | S. cerevisiae deletion strains, locus YMR277W, strain FCP1, hits give low values 0.978 | [3] 0.712 | S. cerevisiae deletion strains, locus YNL006W, strain LST8, hits give low values 0.994 | S. cerevisiae deletion strains, locus YNL020C, strain ARK1, hits give low values 0.953 | [4] 0.975 | [5] 0.976 | S. cerevisiae deletion strains, locus YNL161W, strain CBK1, hits give low values 0.986 | S. cerevisiae deletion strains, locus YNL183C, strain NPR1, hits give low values 0.967 | S. cerevisiae deletion strains, locus YNL207W, strain RIO2, hits give low values 0.977 | S. cerevisiae deletion strains, locus YNL222W, strain SSU72, hits give low values 0.978 | S. cerevisiae deletion strains, locus YNL307C, strain MCK1 (second series), hits give low values 0.969 | S. cerevisiae deletion strains, locus YNL322C, strain KRE1, hits give low values 1 | S. cerevisiae deletion strains, locus YOL006C, strain TOP1, hits give low values 0.838 | S. cerevisiae deletion strains, locus YOL078W, strain AVO1, hits give low values 0.963 | S. cerevisiae deletion strains, locus YOL136C, strain PFK27, hits give low values 0.94 | S. cerevisiae deletion strains, locus YOR061W, strain CKA2, hits give low values 0.966 | S. cerevisiae deletion strains, locus YOR119C, strain RIO1, hits give low values 1.01 | S. cerevisiae deletion strains, locus YOR231W, strain MKK1, hits give low values 0.945 | S. cerevisiae deletion strains, locus YOR329C, strain SCD5, hits give low values 0.984 | S. cerevisiae deletion strains, locus YPL031C, strain PHO85, hits give low values 0.969 | [6] 1.1 | S. cerevisiae deletion strains, locus YPL153C, strain RAD53, hits give low values 0.963 | S. cerevisiae deletion strains, locus YPL204W, strain HRR25, hits give low values 0.951 | S. cerevisiae deletion strains, locus YPL209C, strain IPL1, hits give low values 0.974 | S. cerevisiae deletion strains, locus YPL241C, strain CIN2, hits give low values 0.894 | S. cerevisiae deletion strains, locus YPL256C, strain CLN2, hits give low values 1.03 | S. cerevisiae deletion strains, locus YPR025C, strain CCL1, hits give low values 0.982 | S. cerevisiae deletion strains, locus YPR106W, strain ISR1, hits give low values 0.986 | S. cerevisiae deletion strains, locus YPR111W, strain DBF20, hits give low values 0.967 | S. cerevisiae deletion strains, locus YPR135W, strain CTF4, hits give low values 0.711 | S. cerevisiae deletion strains, strain NNK1, hits give low values 0.996 | S. cerevisiae deletion strains, strain TSCII, hits give low values 0.984
active: S. cerevisiae deletion strains, locus YKL190W, strain CNB1, hits give low values 0.924 | S. cerevisiae deletion strains, locus YLR039C, strain RIC1, hits give low values 0.465 | S. cerevisiae deletion strains, locus YLR262C, strain YPT6, hits give low values 0.427 | S. cerevisiae deletion strains, locus YNL298W, strain CLA4 (second series), hits give low values 0.826 | S. cerevisiae deletion strains, locus YNR030W, strain Alg12, hits give low values 0.856 | S. cerevisiae strains, strain wild type, hits give low values 0.897
